“And” between values parts separate entries of the source, which are not always exact repeats. Identical values can stand only once. Out of some 16,000 compounds screened, about 5,100 (32%) were called active. Not shown: some 25% with an inconclusive outcome. The call rests on the fitted dose curve; in most records, active means well fitted curve in the direction sought with a large enough effect; inconclusive means small, poorly fitted or top-dose-only effect, or effect the other way; inactive means no such curve, though single readings can be large or run the other way. Some of the results follow.
target: Cytochrome P450 3A4 (Homo sapiens) (UniProt P08684); experiment: Cytochrome panel assay with activity outcomes; conditions: recombinant CYP, pro-luciferin dealkylation, luminescence, p450-cyp3a4; series mostly up to 57.1 µM
Sequence (P08684 whole entry, looked up): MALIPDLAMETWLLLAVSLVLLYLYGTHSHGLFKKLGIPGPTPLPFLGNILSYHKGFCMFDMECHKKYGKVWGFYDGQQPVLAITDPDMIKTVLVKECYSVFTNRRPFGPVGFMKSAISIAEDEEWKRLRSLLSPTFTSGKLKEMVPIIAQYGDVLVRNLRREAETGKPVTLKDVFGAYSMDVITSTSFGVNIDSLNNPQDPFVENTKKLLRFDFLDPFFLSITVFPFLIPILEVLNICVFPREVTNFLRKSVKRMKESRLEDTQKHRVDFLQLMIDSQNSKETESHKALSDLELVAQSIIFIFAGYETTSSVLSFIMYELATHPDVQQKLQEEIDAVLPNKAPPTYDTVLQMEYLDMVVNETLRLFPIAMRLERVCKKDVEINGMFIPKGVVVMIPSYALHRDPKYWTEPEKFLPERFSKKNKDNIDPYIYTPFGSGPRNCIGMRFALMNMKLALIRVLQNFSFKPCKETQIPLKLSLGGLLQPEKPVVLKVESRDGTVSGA
On the % scale 0 is the no-effect control and ±100 the full control effect.

Row | Compound | AC50 | activity, negative = inhibition
1 | COC(=O)[C@@H]1[C@@H](O)[C@]2(O)c3ccccc3O[C@]2(c2ccccc2)[C@H]1c1ccccc1 |  | -17.3% [at 11.4 µM] (inactive)
2 | O=C(Nc1ccc(Oc2ccccc2)cc1)C1CCN(c2c3c(nc4ncnn24)CCC3)CC1 | inactive | 
3 | COc1cc(/C=C2/C(=N)N3C=CSC3=NC2=O)ccc1OCCCOc1ccccc1C | 15.8 µM (active) | 
4 | COc1cc([C@@H](O)CO)ccc1OS(=O)(=O)O | inactive | 
5 | CCN1CCN(c2nc3c(c(=O)[nH]c(=O)n3C)n2CCCSc2ncccn2)CC1 | inactive | 
6 | CCOC(=O)N1CCN(Cc2nc3c(c(=O)[nH]c(=O)n3C)n2Cc2ccccc2C)CC1 | 3.98 µM (active) | 
7 | COC(=O)[C@@]1(Cc2ccc(OC)cc2)[C@@H]2[C@@H](CC(=O)[C@H]2CC(=O)C(=O)N2CCCC2)CN1C(=O)c1ccccc1 | 0.794 µM (active) | 
8 | COc1cc(/C=C(/C#N)c2nc3ccccc3[nH]2)ccc1OCC(=O)Nc1ccccc1C | 1.26 µM (active) | 
9 | CC(C)n1c(N2CCN(C(=O)Nc3ccccc3)CC2)nc2ccccc21 | inactive | 
10 | CCOc1ccc(N(CCC#N)S(=O)(=O)c2ccc(OC)cc2)cc1 | 11.2 µM (active) | 
11 | COCCSc1nnc(NC(=O)C(C)(C)C)s1 | inactive | 
12 | CN(c1ccc(C(=O)NCc2ccccn2)cc1)S(C)(=O)=O | inactive | 
13 | CN1CCN(c2ncnc3ccc(-c4cccnc4)cc23)CC1 | 15.8 µM (active) | 
14 | C[N+]1(C)CCc2cc(O)c(O)cc2[C@H]1Cc1ccc(O)c(O)c1 |  | -3.96% [at 11.4 µM] (inactive)
15 | CN(C)CCCN1CC(C(=O)O)CC1=O (configuration not stated) | inactive | 
16 | CC(=O)OC[C@@H]1O[C@@H](O/N=C2/C[C@@H](O)[C@@H](O)[C@@H]3[C@@H]4C(=O)N(C(C)(C)C)C(=O)[C@H]4CC[C@H]23)[C@H](OC(C)=O)[C@H](OC(C)=O)[C@@H]1OC(C)=O |  | -17.4% [at 11.4 µM] (inactive)
17 | Cc1cc(NC(=O)C2CCCC2)n(-c2nc3ccccc3[nH]2)n1 | 11.2 µM (active) | 
18 | CC(=O)CC(=O)Nc1ccc2ccccc2c1 |  | -28.5% [at 11.4 µM] (inactive)
19 | Cc1cc(C)n(C(=O)CCCCCCCCC(=O)n2nc(C)cc2C)n1 | 4.47 µM (active) | 
20 | COc1cnc(-c2ccccc2)nc1Oc1cccc(C)c1 | inactive | 
21 | COC(=O)C/C=C\[C@@H](C)[C@@H](/C=N\O[C@@H](C)c1cc(-c2c(C)cc(C)cc2C)no1)OC |  | -76.7% [at 11.4 µM] (inactive)
22 | COC(=O)Nc1nc2ccc(C(=O)c3cccs3)cc2[nH]1 | inactive | 
23 | Cn1cccc1C(=O)N1CCC2(CC1)CN(C(=O)Nc1ccccc1)C2 | inactive | 
24 | O=C1C2[C@@H](c3ccccc3)N[C@@H](c3ccccc3)C1[C@H](c1ccccc1)N[C@H]2c1ccccc1 |  | 5.64% [at 11.4 µM] (inactive)
25 | CN1C(=O)C(CC(N)=O)N(NC(=O)c2ccc(Cl)cc2)C1=S (configuration not stated) | inactive | 

Row | Compound | AC50 | activity, negative = inhibition
26 | CNc1ncnc2ccc(-c3ccccc3CN(C)C)cc12 | 7.94 µM (active) | 
27 | CN(N=O)c1ccc(/C=C\c2ccnc3ccccc23)cc1 |  | -15.2% [at 11.4 µM] (inactive)
28 | Cc1cc(NC(=O)c2cc(C(C)C)on2)no1 | inactive | 
29 | CC(=O)N1CCN(S(=O)(=O)c2ccccc2)C1c1ccccc1 (configuration not stated) | 11.2 µM (active) | 
30 | CO[C@]1(NC(=O)[C@H](C(=O)O)c2ccc(O)cc2)C(=O)N2C(C(=O)O)=C(CSc3nnnn3C)CO[C@H]21 | inactive | 
31 | Cc1nn(-c2ccccc2)c(Cl)c1/C=N/NC(=O)c1ccco1 | inactive | 
32 | Cn1c(-c2ccc(Br)cc2)cnc1NCc1cccnc1 | 3.98 µM (active) | 
33 | CC(=O)Nc1ccc(NC(=O)CC2Nc3cccc4cccc(c34)NC2=O)cc1 (configuration not stated) | 10 µM (active) | 
34 | Cc1c(C(c2cccc([N+](=O)[O-])c2O)c2c(C)n(C)n(-c3ccccc3)c2=O)c(=O)n(-c2ccccc2)n1C | inactive | 
35 | O=C(NCc1ccco1)C(c1ccccc1)N(C(=O)Cc1cccs1)c1ccccc1F (configuration not stated) | 0.794 µM (active) | 
36 | CC(C)c1cccc2nc3c(c([Si](C)(C)C)c12)Cn1c-3cccc1=O | 10 µM (active) | 
37 | O=C(Nc1ncc(Cc2cc(Cl)ccc2Cl)s1)c1ccc([N+](=O)[O-])cc1 | 6.31 µM (active) | 
38 | Cc1cc2nnc(SCCCCN3C(=O)c4ccccc4C3=O)n2c2ccccc12 | 6.31 µM (active) | 
39 | CCOc1ncccc1C(=O)OCC(=O)Nc1cc(C)ccc1C |  | 0.451% [at 2.29 µM] (inactive)
40 | CCCn1nc2cc(C(=O)NCc3ccccc3OC)ccc2c1OCC |  | -3.81% [at 2.29 µM] (inactive)
41 | COC(=O)COc1cccc(NC(=O)c2ccc(C)cc2)c1 | 17.8 µM (active) | 
42 | C/C(=N\O)c1cccc[n+]1Cc1ccccc1 |  | -11.2% [at 11.4 µM] (inactive)
43 | O=c1c[n+](CCCC[n+]2cc(=O)o[nH]2)[nH]o1 |  | -11.2% [at 11.4 µM] (inactive)
44 | OC[C@H]1NC[C@H](O)[C@@H](O)[C@H]1O | inactive | 
45 | CC(=O)NC1C(OCCOc2ccc(Cl)cc2Cl)OC(COC(C)=O)C(OC(C)=O)C1OC(C)=O (configuration not stated) | 14.1 µM (active) | 
46 | COC(=O)[C@@]1(Cc2ccc(F)cc2)[C@H]2c3cc(C(=O)N4CCCC4)n(Cc4cccc5ccccc45)c3C[C@H]2CN1C(=O)c1ccccc1 | 2 µM (active) | 
47 | CN(C(=S)Nc1ccccc1F)C1(c2ccccc2Cl)CCCCC1=O (configuration not stated) |  | -21.2% [at 2.29 µM] (inactive)
48 | CCn1c(=O)cc(OCC(=O)Nc2cccnc2)c2ccccc21 | 7.08 µM (active) | 
49 | C=CCNC(=S)Nc1ccc2nc(C)c(C)nc2c1 | 15.8 µM (active) | 
50 | Oc1c(Br)cc(CN(Cc2cc(Br)c(O)c(Br)c2)C2CCCCC2)cc1Br |  | -9.71% [at 11.4 µM] (inactive)

Row | Compound | AC50 | activity, negative = inhibition
51 | Fc1ccccc1NC(=S)NCCc1ccccc1 | 12.6 µM (active) | 
52 | CCn1c(SCc2ccc(C)cc2)nnc1-c1nn(-c2ccccc2)ccc1=O | 8.91 µM (active) | 
53 | CC(=O)Nc1nnc(SCc2ccc(F)cc2)s1 | inactive | 
54 | N#Cc1cccc(-c2nc(Nc3ccccc3)c3ccccc3n2)c1 | inactive | 
55 | CCOC(=O)N/N=C/c1ccc(F)cc1 | inactive | 
56 | O=C(CCNc1cccc(Cl)c1)c1cccs1 | 14.1 µM (active) | 
57 | CN(C)Cc1ccccc1-c1ccc2ncnc(N3CCOCC3)c2c1 | 20 µM (active) | 
58 | CC(C)C(=O)Cc1ccc2ccccc2n1 |  | -6.02% [at 11.4 µM] (inactive)
59 | COc1ccccc1-c1ccc2ncnc(NCCN3CCOCC3)c2c1 | 7.94 µM (active) | 
60 | CC(C)NC[C@H](O)c1ccc2ccccc2c1 | inactive | 
61 | CC(=O)Nc1ccc(S(=O)(=O)NCC2CCC(C(=O)NCCC(C)C)CC2)cc1 (configuration not stated) | 17.8 µM (active) | 
62 | CC(C)Cn1c(C(C)C)nc([N+](=O)[O-])c1S(=O)(=O)c1ccc(F)cc1 | 4.47 µM (active) | 
63 | Cc1[nH]n2c(=O)c3c(nc2c1-c1cccc2ccccc12)CCC3 | inactive | 
64 | CCOc1ccc(C(=O)O)cc1OC | inactive | 
65 | CCN1CCN(C(=O)N[C@H](C(=O)N[C@@H]2C(=O)N3[C@@H]2SC(C)(C)[C@@H]3C(=O)O)c2ccccc2)C(=O)C1=O | inactive | 
66 | CCOC(=O)c1sc(NC(C)=O)nc1-c1ccccc1 |  | -5.57% [at 2.29 µM] (inactive)
67 | CNc1oc(C)nc1S(=O)(=O)c1ccc(C)cc1 | inactive | 
68 | O=[N+]([O-])c1ccc(Cl)c(/C=N/N2CCN(Cc3ccccc3Cl)CC2)c1 | inactive | 
69 | Clc1cccc(N/N=C/c2ccc(N3CCOCC3)cc2)c1 |  | -10.2% [at 2.29 µM] (inactive)
70 | O=C1[C@H]2[C@H]3[C@H](O)[C@H](O)C/C(=N/OC[C@@H](O)COCc4ccco4)[C@H]3CC[C@@H]2C(=O)N1C[C@@H]1CCCO1 |  | -13.4% [at 11.4 µM] (inactive)
71 | CCc1ccc(C(=O)COC(=O)C(Cc2ccccc2)NC(=O)C2CCC(C)CC2)cc1 (configuration not stated) | 3.55 µM (active) | 
72 | CCN(CC)c1nc(Nc2ccccc2)nc(Oc2ccc(C(=O)OC)cc2)n1 | inactive | 
73 | CCC(=O)N1CCc2cc(S(=O)(=O)NC(C(=O)NCc3ccc(F)cc3)C(C)C)ccc21 (configuration not stated) | 7.08 µM (active) | 
74 | COC(=O)CCCC(=O)O |  | -18.6% [at 11.4 µM] (inactive)
75 | O=C(CSc1nnc(-c2ccccn2)n1Cc1ccco1)Nc1ccc2c(c1)OCO2 | 0.891 µM (active) | 

Row | Compound | AC50 | activity, negative = inhibition
76 | COC(=O)c1ccc(C23CC2(C(NP(=O)(c2ccccc2)c2ccccc2)c2ccccc2)C3)cc1 (configuration not stated) | 3.16 µM (active) | 
77 | COc1cc(C(=O)NC(=S)Nc2cccc(-c3cc4ccccc4oc3=O)c2)cc(OC)c1OC | 6.31 µM (active) | 
78 | CCOc1ccc(-c2c[n+](=O)c3c(n2[O-])CCCC3)c(OCC)c1 | inactive | 
79 | c1ccc(Nc2nc(-c3cccnc3)nc3ccccc23)cc1 | 12.6 µM (active) | 
80 | COc1ccc(N(C(=O)Cn2nnc3ccccc32)C2(C(=O)NC3CCCC3)CCCCC2)cc1 | 2 µM (active) | 
81 | CCOc1cc(NC(=S)NCC2CCCO2)c(OCC)cc1NC(=O)c1cccc(C)c1 (configuration not stated) | 12.6 µM (active) | 
82 | Cc1ccc2nc(SCC(=O)c3ccc4c(c3)OCO4)[nH]c2c1 | 2.24 µM (active) | 
83 | Cc1nc(C(=O)Nc2cccc(Cl)c2Cl)nn1-c1cc(OC(C)C)c(Cl)cc1Cl | inactive | 
84 | CC1CCCC(C)N1C(=O)c1cc(-c2ccc(Cl)c(Cl)c2)on1 (configuration not stated) | 12.6 µM (active) | 
85 | Cc1cc(C2(c3cc(C)c(O)c(C(=O)O)c3)OS(=O)(=O)c3ccccc32)cc(C(=O)O)c1O |  | 5.57% [at 11.4 µM] (inactive)
86 | COc1nc(C)nc(Cl)c1NC1=NCCN1 | inactive | 
87 | C#CCCCO/N=C1/C[C@@H](O)[C@@H](O)[C@@H]2[C@H]3C(=O)N(c4ccc(F)cc4F)C(=O)[C@@H]3CC[C@H]12 | 3.98 µM (active) | 
88 | CNC(=O)COC(=O)c1cc2c(C)nn(-c3ccc(F)cc3)c2s1 | inactive | 
89 | CO[C@@H]1COC(=O)CC=C[C@@H](C)[C@@H]2C=C[C@H](O)[C@@H](COC(=O)[C@H](C)NC(=O)CC=C[C@H]1C)O2 |  | -23.2% [at 11.4 µM] (inactive)
90 | N#CCCn1c(=O)c(-c2ccc(F)cc2)nc2cnc(N3CCOCC3)nc21 | inactive | 
91 | Cc1cnc(CNc2ncncc2-c2ccc(C(=O)N(C)C)cc2)cn1 | 12.6 µM (active) | 
92 | COc1cc(S(C)=O)ccc1-c1nc2ncccc2[nH]1 (configuration not stated) | inactive | 
93 | COc1ccc2c(c1)Cc1sc(NC(=O)c3ccco3)nc1-2 | 11.2 µM (active) | 
94 | Cc1ccc(NC(=O)c2cc([N+](=O)[O-])ccc2NCc2cccnc2)cc1Cl | 3.98 µM (active) | 
95 | Cc1noc(C)c1-c1cc(N(C)Cc2ccco2)ncn1 | inactive | 
96 | C/C(CCC(=O)OC[C@@H]1O[C@H](C#Cc2ccccc2)C=C[C@@H]1Oc1ccc(C)cc1)=N/O[C@@H](C)c1cn([C@H](CO)Cc2ccccc2)nn1 | 3.98 µM (active) and 3.16 µM (active) | 
97 | Cn1c(=O)cc(OCCCC(=O)Nc2cccnc2)c2ccccc21 | 6.31 µM (active) | 
